According to PubChem BioAssay AID449762 (Southern Research Specialized Biocontainment Screening …, 2010):
The whole screen tested about 330,000 compounds, of which about 1,900 (0.58%) were called active. About 4% were inconclusive and are not listed. Cut-off read from the data, not from the text of the source: inconclusive = inhibition above about 70% without an active follow-up result; inactive = below that. These entries were drawn from the full list. Measured potencies and affinities stand elsewhere.

assay: M. tuberculosis growth inhibition, HTS (AID 449762);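 note: bacterial growth assessed after seven days of incubation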; conditions: M. tuberculosis H37Rv growth inhibition, 7H9 media; at 25 µM; hits give high values

Structure (SMILES)	inhibition
CCC(C)(C)NC(=O)C(c1ccncc1)N(Cc1ccc(C)cc1)C(=O)c1csnn1 (stereo unspecified)	-0.23% (inactive)
N#CCNc1ccc([N+](=O)[O-])cc1C#N	2.63% (inactive)
COc1cc2c(cc1OC)C(C)N(C(=O)c1cc3c(s1)-c1c(C)cccc1OC3)CC2 (stereo unspecified)	60.6% (inactive)
Cc1ccc(C(=O)N/C(=C\c2cccc([N+](=O)[O-])c2)C(=O)OCN2C(=O)c3ccccc3C2=O)cc1	9.25% (inactive)
Cc1ccc(C(=O)N/C(=C/c2ccco2)C(=O)O)cc1	0.79% (inactive)
CS/C(=C\[N+](=O)[O-])Nc1ccc(Cl)cc1	55.3% (inactive)
NN/C(=C\[N+](=O)[O-])Nc1ccccc1	69.9% (inactive)
CC(Sc1nnc(-c2cccs2)n1-c1ccccc1)C(=O)NCc1ccc2c(c1)OCO2 (stereo unspecified)	-16.1% (inactive)
CCCCOc1ccc(C(=O)Nc2ccc(N3CCN(C(=O)C(C)C)CC3)cc2)cc1	11.1% (inactive)
Cc1cc(Nc2ccccc2Cl)nc(-c2ccccc2O)n1	57.3% (inactive)
Cc1cc(OC2CCCCC2)nc(-c2ccccc2O)n1	-9.08% (inactive)
O=C(Cn1ncc(Cl)c(Cl)c1=O)N1CCOCC1	2.21% (inactive)
O=C(Cn1nc(Cl)nc1Cl)c1ccc2c(c1)OCCO2	60.7% (inactive)
CCOC(=O)c1sc(=NC(=O)c2ccc(C)c(C)c2)n(C)c1C	31.6% (inactive)
O=C(N/N=C/c1c[nH]c2ccccc12)c1sc2ccccc2c1Cl	1.35% (inactive)
O=C(N/N=C/c1cccnc1)c1sc2ccccc2c1Cl	66% (inactive)
CC(=O)NCCc1nc2cc(NC(=O)c3ccccc3Cl)ccc2n1C	-3.12% (inactive)
Cc1cc(C(C)(C)C)oc1C(=O)OCC(=O)NC1CCCCC1	7.47% (inactive)
CS(=O)(=O)N1c2ccccc2[C@]2([C@@]34C[C@H]5C(=O)N[C@@H](Cc6ccccc6)C(=O)N5[C@@H]3N(S(C)(=O)=O)c3ccccc34)C[C@H]3C(=O)N[C@@H](Cc4ccccc4)C(=O)N3[C@H]12	-2.63% (inactive)
CN1C(=O)[C@@H]2C[C@@]3([C@@]45C[C@H]6C(=O)N(C)[C@@H](Cc7ccccc7)C(=O)N6[C@@H]4Nc4ccccc45)c4ccccc4N[C@H]3N2C(=O)[C@@H]1Cc1ccccc1	11.8% (inactive)
CCCCC1S/C(=N/N=C/c2ccco2)NC1=O (stereo unspecified)	4.46% (inactive)
Cc1ccc(Cn2ccsc2=NC(=O)COC(=O)C(C)C)cc1	-7.15% (inactive)
CCC(=O)OCC(=O)N=c1sccn1Cc1ccc(C)cc1	6.77% (inactive)

Structure (SMILES)	inhibition
COc1ccccc1CN1CC(C(=O)N(C)CCc2nc3ccc(F)cc3[nH]2)CCC1=O (stereo unspecified)	8.31% (inactive)
CN(Cc1nc2ccccc2[nH]1)C(=O)C1CCC(=O)N(CCc2cccc(F)c2)C1 (stereo unspecified)	-0.88% (inactive)
Cc1cccc(NC(=S)NCC(C)CSc2ccc(Cl)cc2)c1 (stereo unspecified)	10.5% (inactive)
COc1cccc(C2NC(=O)NC(C)=C2C(=O)OCC2CCCCC2)c1 (stereo unspecified)	-17.1% (inactive)
O=C(CSc1cccc(C(F)(F)F)c1)Nc1ccc(Cl)cc1Cl	-3.06% (inactive)
COC(=O)[C@@H](NC(=O)N1CCN(c2cccc(C(F)(F)F)c2)CC1)C(C)C	5.31% (inactive)
COC(=O)[C@H](CC(C)C)NC(=O)N1CCN(c2cccc(C(F)(F)F)c2)CC1	1.6% (inactive)
Oc1ccccc1-c1nnc2n1CCCCC2	-9.99% (inactive)
Clc1ccccc1-c1nnc2n1CCCCC2	-3.29% (inactive)
CCOc1cc(N2CCOCC2)c(OCC)cc1NC(=O)CN1C(=O)NC(C)(C2CC2)C1=O (stereo unspecified)	8.07% (inactive)
Cc1ccc(C)c(Nc2ccc(C(=O)NCCc3ccccc3)cn2)c1	4.16% (inactive)
O=C(CCN=C1NS(=O)(=O)c2ccccc21)Nc1ccc(F)cc1Cl	7.31% (inactive)
c1ccc2c(c1)CCN(c1nc3cc4c(cc3s1)OCO4)C2	38.1% (inactive)
c1ccc(N2CCN(c3nc4cc5c(cc4s3)OCCO5)CC2)cc1	5.85% (inactive)
COc1ccc(S(=O)(=O)N2CCN(CC(=O)N3CCc4ccccc4C3)CC2)cc1OC	-1.57% (inactive)
CCCC(=O)NNC(=O)CC(=O)Nc1ccccc1C(=O)O	2.33% (inactive)
O=C(NC(=S)Nc1cccc2ncccc12)c1ccccc1	0.24% (inactive)
O=C(NC(=S)Nc1cccc2cnccc12)c1ccccc1	5.56% (inactive)
CNC(=O)Cc1nc2ccccc2n1CC(=O)Nc1cc(C)cc(C)c1	-9.59% (inactive)
COc1ccc(CN2[C@@H](CC(C)=O)c3cc(C(F)(F)F)ccc3S2(=O)=O)cc1	-4.65% (inactive)
Cc1nnnn1-c1ccc(CC(=O)O)cc1	-0.97% (inactive)
Cc1ccc(CSc2nnc(CCNC(=O)OC(C)(C)C)o2)cc1	6.64% (inactive)
CC(C)(C)OC(=O)NCCCCCc1nnc(SCc2ccccc2)o1	68.1% (inactive)

Structure (SMILES)	inhibition
O=C(/C=C/c1c[nH]c2ccccc12)c1c(O)n(CCc2ccccc2)c(=O)[nH]c1=O	35.3% (inactive)
CCCCn1c(O)c(C(=O)/C=C/c2ccc3c(c2)OCO3)c(=O)[nH]c1=O	1% (inactive)
COCCNC(=O)c1ccc(NC(=O)C2(c3ccccc3)CCCC2)cc1	40.9% (inactive)
CCn1c(CSCc2ccc(C)cc2)n[nH]c1=S	3.1% (inactive)
CC1(C)CCC[C@]2(C)[C@H]3Cc4cc(O)ccc4O[C@]3(C)CC[C@@H]12	6.49% (inactive)
Cc1cc(/C=N/n2cnnc2)c(C)n1-c1ccc(Cl)cc1	-4.08% (inactive)
Cc1cc(/C=N/n2cnnc2)c(C)n1-c1ccc(OCc2ccc(F)cc2)cc1	-2.12% (inactive)
O=C(CCCC(=O)OCC(=O)c1ccc(Cl)cc1)NC1CCCCC1	30.8% (inactive)
COc1ccc(C2(C#N)CCC(=O)N2c2ccccc2)cc1 (stereo unspecified)	5.44% (inactive)
COC(=O)CCc1sc(Nc2ccccc2)nc1-c1ccc(OC)cc1	52.4% (inactive)
COc1ccc(Nc2nc(-c3ccc(OC)cc3)c(CCC(=O)O)s2)cc1	26.3% (inactive)
O=C(CCCN1C(=O)c2ccccc2C1=O)N1CCN(c2ccccn2)CC1	-8.5% (inactive)
Cn1c(=O)c2c(nc(NCC3CCCO3)n2C)n(C)c1=O (stereo unspecified)	-5.47% (inactive)
Cc1ccc(C(=O)c2coc3ccc(O)cc23)cc1	2.44% (inactive)
C[C@@H](NC(=O)[C@@H]1Cc2ccccc2CN1)C(=O)Nc1ccc2c(c1)OCCO2	8.26% (inactive)
Cc1[nH]c2ccc(OC(F)(F)F)cc2c1CCNCc1cccc([N+](=O)[O-])c1	62.9% (inactive)
COc1ccc(CNCCc2c(C)[nH]c3ccc(OC(F)(F)F)cc23)c(OC)c1	35.2% (inactive)
C(=NC12CN3CN(CN(C3)C1)C2)c1ccc2c(c1)OCO2	-3.64% (inactive)
COC(=O)C1=C(c2ccc(F)cc2OCc2ccccc2)C[C@@H]2CC[C@H]1N2C(=O)NCc1ccc(F)cc1	-5.1% (inactive)
CC(Sc1nc(-c2ccccc2)nc2c1COC(C)(C)C2)C(=O)N1CCOCC1 (stereo unspecified)	-20.2% (inactive)
O=c1c2cnn(-c3ccccc3)c2nc(-c2cccs2)n1-c1ccc(Br)cc1	1.78% (inactive)
O=c1oc(-c2cccs2)nc2ccccc12	-3.68% (inactive)
Cc1ccc(-n2c(C)cc(/C=N/NC(=O)c3ccc(CN4CCOCC4)cc3)c2C)cc1	-0.81% (inactive)

Structure (SMILES)	inhibition
COc1cc(NC(=O)Cn2cnc(S(=O)(=O)N3CCOCC3)c2)cc(OC)c1OC	-1.58% (inactive)
O=C1C(O)=C(O)C(=O)c2ccccc21	-1.99% (inactive)
O=C1c2ccccc2-c2cccnc21	-8.77% (inactive)
CCC1CCCCN1C(=S)NCc1ccccc1 (stereo unspecified)	-0.48% (inactive)
CN(C)CCOc1cc(Cl)cc(Cl)c1	10% (inactive)
Cc1nc2c(C(=O)N3CCN(c4ccccn4)CC3)cnn2c(C)c1Cc1cccc(Cl)c1	48.5% (inactive)
O=C(NCc1cccnc1)/C(=C/c1ccc(-c2cccc(C(F)(F)F)c2)o1)NC(=O)c1ccccc1	11.6% (inactive)
Cc1ccc(C(=O)N/C(=C\c2ccco2)C(=O)NCc2cccnc2)cc1	-2.29% (inactive)
CCOC(=O)N1CCN(C(=O)CSc2ccc(C(=O)OC)cc2[N+](=O)[O-])CC1	-7.7% (inactive)
Clc1ccccc1Cc1noc(CN2CCN(Cc3ccccn3)CC2)n1	2.36% (inactive)
CC(C)(C)c1ccc(C(=O)NC2CCS(=O)(=O)C2)cc1 (stereo unspecified)	1.38% (inactive)
Cc1ccc(C(c2c(C)nn(-c3ccccc3)c2N)c2c(C)nn(-c3ccccc3)c2N)cc1	23.1% (inactive)
Cc1nn(-c2ccccc2)c(N)c1C(c1ccccc1)c1c(C)nn(-c2ccccc2)c1N	5.62% (inactive)
COc1ccc(OC)c(C(=O)COC(=O)CNC(=O)c2ccccc2)c1	-2.57% (inactive)
O=C(Nc1ccccc1)N1CCCN(c2c(Cl)cncc2Cl)CC1	2.69% (inactive)
O=C(CN1CCN(Cc2ccccc2)CC1)N/N=C/C=C/c1ccccc1[N+](=O)[O-]	12% (inactive)
O=C(CN1CCN(Cc2ccccc2Cl)CC1)N/N=C/C=C\c1ccccc1[N+](=O)[O-]	3.7% (inactive)
CCSc1nnc(NC(=O)c2nc3nc(C)cc(C)n3n2)s1	-7.36% (inactive)
Cc1ccccc1OCC(=O)OCC(=O)Nc1ccc2c(c1)OCCO2	-7.86% (inactive)
Cc1ccc2c(c1)c1ncnc(N3CCOCC3)c1n2C	-0.66% (inactive)
Cc1ccc2c(c1)c1ncnc(N3CCN(c4ccccc4)CC3)c1n2C	0.15% (inactive)
CC(=O)Nc1ccc(-c2csc(Nc3ncccn3)n2)cc1	10.8% (inactive)
